Consider 86 molecules from PubChem BioAssay AID1159602 (The Scripps Research Institute Molecular Screening Center, 2016).

About 220 (1%) of roughly 22,000 compounds were called active. Cut-off read from the data, not from the text of the source: active = inhibition above about 35%; inactive = the rest. The entries come from a sample that favours actives as a whole.

Chain of Mitogen-activated protein kinase kinase kinase 5 (Homo sapiens) (Q99683 whole entry, looked up): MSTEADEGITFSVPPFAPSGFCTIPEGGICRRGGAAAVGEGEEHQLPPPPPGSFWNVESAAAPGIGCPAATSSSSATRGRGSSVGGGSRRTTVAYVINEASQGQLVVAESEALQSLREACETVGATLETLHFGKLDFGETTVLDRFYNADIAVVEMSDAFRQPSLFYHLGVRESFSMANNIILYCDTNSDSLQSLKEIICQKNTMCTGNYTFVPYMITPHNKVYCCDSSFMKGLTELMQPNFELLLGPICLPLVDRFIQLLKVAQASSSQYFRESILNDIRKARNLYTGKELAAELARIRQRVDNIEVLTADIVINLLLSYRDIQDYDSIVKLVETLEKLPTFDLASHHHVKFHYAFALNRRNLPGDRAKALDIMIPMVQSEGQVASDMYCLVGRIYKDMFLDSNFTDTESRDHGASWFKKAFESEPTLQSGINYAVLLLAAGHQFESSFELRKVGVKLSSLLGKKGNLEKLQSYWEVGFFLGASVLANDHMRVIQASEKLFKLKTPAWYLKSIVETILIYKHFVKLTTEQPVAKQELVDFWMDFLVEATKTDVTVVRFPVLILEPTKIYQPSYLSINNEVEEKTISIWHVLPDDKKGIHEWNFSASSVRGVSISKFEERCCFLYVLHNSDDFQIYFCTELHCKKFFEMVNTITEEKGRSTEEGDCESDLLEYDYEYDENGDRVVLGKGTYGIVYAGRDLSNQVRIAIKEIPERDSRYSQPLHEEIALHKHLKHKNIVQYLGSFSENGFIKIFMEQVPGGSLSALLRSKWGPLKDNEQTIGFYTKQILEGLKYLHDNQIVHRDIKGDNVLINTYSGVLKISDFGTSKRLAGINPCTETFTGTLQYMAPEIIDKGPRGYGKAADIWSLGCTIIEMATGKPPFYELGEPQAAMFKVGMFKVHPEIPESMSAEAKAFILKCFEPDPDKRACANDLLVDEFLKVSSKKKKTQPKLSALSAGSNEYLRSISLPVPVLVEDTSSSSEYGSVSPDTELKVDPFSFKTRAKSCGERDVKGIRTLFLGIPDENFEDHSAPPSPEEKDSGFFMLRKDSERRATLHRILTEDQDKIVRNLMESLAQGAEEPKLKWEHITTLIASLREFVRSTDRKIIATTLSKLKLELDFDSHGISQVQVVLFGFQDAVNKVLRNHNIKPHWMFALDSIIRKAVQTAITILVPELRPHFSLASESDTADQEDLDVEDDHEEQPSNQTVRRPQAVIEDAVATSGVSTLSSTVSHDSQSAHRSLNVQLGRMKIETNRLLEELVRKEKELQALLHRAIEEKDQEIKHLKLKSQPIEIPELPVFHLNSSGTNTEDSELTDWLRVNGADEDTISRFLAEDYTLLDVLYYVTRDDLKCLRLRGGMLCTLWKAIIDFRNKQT

The experiment has as its target Mitogen-activated protein kinase kinase kinase 5 (Homo sapiens) (UniProt Q99683). The experiment can be described thus: blockers of MAP3K5 kinase activity – biochemical, AlphaScreen, primary screen (AID 1159602).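 Note: 0% = median of compound wells and 100% = no enzyme.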 Conditions: AlphaScreen MKK6 phosphorylation by ASK1, luminescence; at 7.44 µM; stronger effect = higher value. Background: Bead proximity is the source of the signal in Alpha formats.
In general, inhibition refers to the change of the read-out against control, counted positive when it falls. On to `CN1CCN(c2ccc(-c3cc(Nc4ccc(N5CCOCC5)cc4)nc(N)n3)cc2)CC1`, for which the inhibition was 17.6% (inactive).

On to `O=C(NC1CC1)c1ccc(-c2nc(NC3CC3)c3ncn(C4CCCCC4)c3n2)cc1`, for which the inhibition is -4.59% (inactive).

Consider `Cc1cc(Nc2ccc(N3CCOCC3)cc2)nc(NCc2ccc3c(c2)OCO3)n1`, for which the inhibition was 37.3% (active).

Turning to `O=C(NCCN1CCOCC1)c1cccc(-c2ccc(N3CCOCC3)nc2)c1`, the inhibition was 1.42% (inactive).

Regarding `Cn1c(Nc2nc(NCCN3CCOCC3)c3ncn(-c4ccccc4)c3n2)nc2ccccc21`, the inhibition was -13.6% (inactive).

For `O=C1CCCN1CCCNc1cc(NCc2cccnc2)ncn1`, the inhibition is 2.26% (inactive).

Take `FC(F)(F)c1cccc(CNc2ncnc3nc(Nc4ccncn4)[nH]c23)c1`: the inhibition is 14.3% (inactive).

Regarding `CC(C)n1cnc2c(NC3CCN(Cc4ccccc4)CC3)nc(Nc3ccc(N4CCOCC4)cc3)nc21`, the inhibition is 45% (active).

For the molecule `c1csc(-c2ccnc(Nc3ccc(N4CCOCC4)cc3)n2)c1`, the inhibition is 13.2% (inactive).

`CC(C)n1cnc2c(Nc3ccc(N4CCOCC4)cc3)nc(Nc3ccncc3)nc21`: the inhibition is 4.78% (inactive).

In the case of `CC(=O)Nc1ccc(NC(=O)c2csc(N3CCC(N4CCOCC4)CC3)n2)cc1`, the inhibition was 14.1% (inactive).

Turning to `O=C(Cc1cccc(Br)c1)Nc1cnn(-c2cccc(C(=O)Nc3ccc(N4CCOCC4)cc3)c2)c1`, the inhibition was -2.11% (inactive).

`COc1cc(Nc2nc(C)cc(N)n2)cc(OC)c1OC`: the inhibition is -5.08% (inactive).

`O=C1CCCN1CCCNc1nc(N2CCN(Cc3ccc4c(c3)OCO4)CC2)nc2c1ncn2-c1ccccc1`: the inhibition is 14.4% (inactive).

Take `c1ccc(Oc2ccc(Nc3nc(Nc4ccccn4)nc4c3ncn4-c3ccsc3)cc2)cc1`: the inhibition was 2.93% (inactive).

Turning to `CN1CCN(c2nc(C3COc4ccccc4O3)nc3ccc(-c4cn[nH]c4)cc23)CC1` (stereo unspecified), the inhibition is 41.7% (active).

Take `COc1cc2nc(NCc3cccnc3)nc(NCCN3CCOCC3)c2cc1OC`: the inhibition was -7.09% (inactive).

On to `COc1cc2nc(Nc3cccc(N(C)C)c3)nc(Nc3cc(OC)c(OC)c(OC)c3)c2cc1OC`, for which the inhibition was 36.7% (active).

Regarding `COc1cc2nc(Nc3nccc4ccccc34)nc(Nc3ccccc3)c2cc1OC`, the inhibition was -29.2% (inactive).

`CC(C)n1cnc2c(NCc3ccccc3)nc(NC3CCC(O)CC3)nc21` (stereo unspecified): the inhibition was -16.8% (inactive).

For the molecule `O=C(NCc1nc2ccncc2[nH]1)c1c(F)cccc1F`, the inhibition was -12.1% (inactive).

Take `CCCNc1nc(-c2cccc(C(C)=O)c2)nc2nc[nH]c12`: the inhibition is 6.62% (inactive).

Regarding `O=C(c1cccnc1)N1CCCC(Nc2ccc3[nH]ncc3c2)C1` (stereo unspecified), the inhibition was -32% (inactive).

On to `Nc1nc(Nc2ccc(N3CCOCC3)cc2)cc(-c2ccc3[nH]ccc3c2)n1`, for which the inhibition was 41.8% (active).

Take `COc1cc(Nc2nc(NCc3cccc(C(F)(F)F)c3)c3ncn(-c4ccsc4)c3n2)cc(OC)c1OC`: the inhibition was 15.7% (inactive).

Turning to `COc1ccc2c(c1)C[C@H](C(=O)Nc1ccc(-c3cn[nH]c3)cc1N(C)CCN(C)C)NC2`, the inhibition was 5.32% (inactive).

As to `CCCNc1nc(N2CCCC(C(=O)N(CC)CC)C2)nc2c1ncn2Cc1ccc(C(F)(F)F)cc1` (stereo unspecified), the inhibition was 15.8% (inactive).

For `CCN(CC)C(=O)C1CCCN(c2nc(NCc3cccc(C(F)(F)F)c3)c3cc(OC)c(OC)cc3n2)C1` (stereo unspecified), the inhibition was 3.43% (inactive).

Turning to `O=C(NCc1nc2ccccc2[nH]1)c1cc(N2CCCC2CO)nc2ccccc12` (stereo unspecified), the inhibition is 7.25% (inactive).

For the molecule `Cc1cc(NCc2nc3ccccc3[nH]2)nc(N2CCOCC2)n1`, the inhibition was -7.53% (inactive).

As for `CCN(CC)c1nc(NCCCN2CCCC2=O)nc(N2CCC(N3CCOCC3)CC2)n1`, the inhibition is 2.42% (inactive).

Take `CNC(=O)c1ccccc1Nc1ccnc(Nc2ccc(N3CCOCC3)cc2)c1`: the inhibition is 8.11% (inactive).

Turning to `Cc1cnc(Nc2ccc(N3CCOCC3)cc2)nc1Nc1ccccc1-c1ncn[nH]1`, the inhibition is -18% (inactive).

For the molecule `c1ccc(OCCNc2cc(-c3ccccc3)ncn2)cc1`, the inhibition was -16.6% (inactive).

Turning to `c1ccc(CCNc2nccc(Nc3ccncn3)n2)cc1`, the inhibition was 1.01% (inactive).

In the case of `CC(=O)Nc1ccc(Nc2nc(N3CCc4ccccc4C3)nc3c2ncn3C(C)C)cc1`, the inhibition is 14% (inactive).

Turning to `O=C1CCCN1CCn1cnc2c(NCc3cccc(C(F)(F)F)c3)nc(N3CCN(Cc4ccc5c(c4)OCO5)CC3)nc21`, the inhibition is 15.8% (inactive).

For the molecule `COc1cc(NC(=O)[C@H](N)c2ccc(F)cc2)c(F)cc1-c1cn[nH]c1`, the inhibition is 8.67% (inactive).

Take `O=C(NCCN1CCOCC1)c1ccc2nc(N3CCCC3CO)sc2c1` (stereo unspecified): the inhibition is 3.28% (inactive).

Turning to `CC(C)C[C@H](O)C(=O)NC1CCC(Nc2ccc3[nH]ncc3c2)CC1` (stereo partly specified), the inhibition was -17% (inactive).

In the case of `NC(=O)c1ccc(-c2nc(NCCO)c3ncn(-c4ccsc4)c3n2)cc1`, the inhibition was 0.26% (inactive).

Regarding `COc1ccc(CCNc2ncnc3c2nc(Nc2cccc(N(C)C)c2)n3C(C)C)cc1`, the inhibition is 27.5% (inactive).

On to `COc1cc2nc(Nc3ncccn3)nc(Nc3cc(OC)c(OC)c(OC)c3)c2cc1OC`, for which the inhibition is 14.3% (inactive).

As to `CCCNC(=O)c1cncc(-c2ccccc2)c1`, the inhibition was -0.96% (inactive).

In the case of `Nc1cccc(-c2cc(Nc3ccccc3)ncn2)c1`, the inhibition was 4.09% (inactive).

With `FC(F)(F)c1ccc(Cn2cnc3c(NCc4cccc(C(F)(F)F)c4)nc(Nc4ccc(N5CCOCC5)cc4)nc32)cc1`, the inhibition is 12.8% (inactive).

Turning to `Cc1cc(NC2CC2)nc(NCCCN2CCCC2=O)n1`, the inhibition is 7.09% (inactive).

In the case of `FC(F)(F)c1ccc(Cn2cnc3c(NC4CCN(Cc5ccccc5)CC4)nc(Nc4nccc5ccccc45)nc32)cc1`, the inhibition is 7.54% (inactive).

As for `COc1ccc(CCNC(=O)c2ccnc(-c3ccc(C(=O)NC4CC4)cc3)c2)cc1`, the inhibition was -2.59% (inactive).

For the molecule `c1nc(Nc2ccc(N3CCOCC3)cc2)cc(N2CCOCC2)n1`, the inhibition is 3.52% (inactive).

With `COc1cc(NC(=O)c2ccnc(N3CCC(N4CCOCC4)CC3)c2)cc(OC)c1OC`, the inhibition was 1.9% (inactive).

As for `CC(C)c1nc2ccc(-c3cn[nH]c3)cc2c(=O)[nH]1`, the inhibition was 12.2% (inactive).

Turning to `Cc1cc(NCc2cccnc2)nc(-c2ccc(C(N)=O)cc2)n1`, the inhibition was 1.31% (inactive).

Regarding `c1nc(NC2CC2)c2[nH]c(N3CCC(N4CCOCC4)CC3)nc2n1`, the inhibition was -10.6% (inactive).

As for `FC(F)(F)c1ccc(Cn2cnc3c(NCc4nc5ccccc5[nH]4)nc(N4CCOCC4)nc32)cc1`, the inhibition is -1.96% (inactive).

Take `c1ccc(CN2CCC(Nc3nc(Nc4ccc(N5CCOCC5)cc4)c4ncn(C5CCCCC5)c4n3)CC2)cc1`: the inhibition is 22.4% (inactive).

On to `Nc1nc(NCc2cccc(C(F)(F)F)c2)cc(NCc2ccc3c(c2)OCO3)n1`, for which the inhibition was -4.13% (inactive).

For `c1ccc2c(c1)OCC(c1cnc3ccc(-c4cn[nH]c4)cc3n1)O2` (stereo unspecified), the inhibition was 14.4% (inactive).

As to `O=C(NCc1cccc(C(F)(F)F)c1)c1csc(NCc2ccc3c(c2)OCO3)n1`, the inhibition is 8.66% (inactive).

With `FC(F)(F)c1cccc(CNc2ncnc3nc(N4CCOCC4)[nH]c23)c1`, the inhibition was -25.3% (inactive).

Take `O=C(NCC(O)c1ccc(Br)cc1)c1cn(-c2cccc3c(=O)[nH]ccc23)nn1` (stereo unspecified): the inhibition is 13.4% (inactive).

As for `CN(C)c1cccc(Nc2nc3ccc(C(=O)Nc4ccc(N5CCOCC5)cc4)cc3s2)c1`, the inhibition was 29% (inactive).

Regarding `O=C(NC1CCN(Cc2ccccc2)CC1)c1cc(N2CCCC2CO)nc2ccccc12` (stereo unspecified), the inhibition was -11.9% (inactive).

In the case of `Fc1cnc(Nc2ccc(N3CCNCC3)cc2)cc1-n1cnc(Nc2ccccc2)n1`, the inhibition was 56.6% (active).

Take `CC(C)n1cnc2c(NC3CCN(Cc4ccccc4)CC3)nc(-c3ccc(N4CCOCC4)nc3)nc21`: the inhibition was 11% (inactive).

Regarding `Nc1cccc(-c2nc(NCCc3ccc(O)cc3)c3ncn(Cc4ccc(C(F)(F)F)cc4)c3n2)c1`, the inhibition was 3.28% (inactive).

Turning to `CC(C)n1c(Nc2ccccc2)nc2c(NCc3cccc(C(F)(F)F)c3)ncnc21`, the inhibition is -21.3% (inactive).

As to `Nc1nc(NCCO)cc(N2CCOCC2)n1`, the inhibition was -6.61% (inactive).

For `COc1ccc(CCNC(=O)c2cccc(-c3ccc(C(N)=O)cc3)n2)cc1`, the inhibition was 0.41% (inactive).

Regarding `Cn1c(C2COc3ccccc3O2)nc2ccc(-c3cn[nH]c3)cc21` (stereo unspecified), the inhibition was 8.71% (inactive).

`CCCNc1ncnc2c1nc(N1CCN(c3ccccn3)CC1)n2C(C)C`: the inhibition is -14.9% (inactive).

On to `CN(C)c1cccc(Nc2nccc(Nc3ccccc3)n2)c1`, for which the inhibition was 13% (inactive).

Take `COc1ccc(CCNc2cc(NCc3cccnc3)nc(N)n2)cc1`: the inhibition is -6.16% (inactive).

In the case of `O=C(NC1CC1)c1ccc(-c2ncc(C(=O)Nc3ccc(N4CCOCC4)cc3)s2)cc1`, the inhibition was 1.95% (inactive).

For the molecule `CC(=O)Nc1ccc(Nc2cc(C)nc(NCc3ccc4c(c3)OCO4)n2)cc1`, the inhibition is 5.86% (inactive).

In the case of `CC(C)n1cnc2c(Nc3ccc(N4CCOCC4)cc3)nc(NC3CCC(O)CC3)nc21` (stereo unspecified), the inhibition was 6.93% (inactive).

Regarding `c1ccc(CN2CCC(Nc3nc(N4CCc5ccccc5C4)nc4c3ncn4-c3ccsc3)CC2)cc1`, the inhibition is 9.04% (inactive).

Consider `CC(C)N(CCNc1nc(Nc2ccccc2)nc2c1ncn2C(C)C)C(C)C`, for which the inhibition was 6.04% (inactive).

Regarding `Cc1cnc(Nc2cnccn2)nc1NCc1cccnc1`, the inhibition is -9.12% (inactive).

For `NC(=O)c1ccc(-c2nc(Nc3ccc(N4CCOCC4)cc3)c3ncn(-c4ccccc4)c3n2)cc1`, the inhibition is 4.79% (inactive).

On to `Cc1cc(Nc2ccccc2)nc(NCc2cccnc2)n1`, for which the inhibition was -4.25% (inactive).

Turning to `NS(=O)(=O)c1ccc(Nc2nccc(-c3cccc(Cl)c3)n2)cc1`, the inhibition is -4.08% (inactive).

On to `Cc1noc(C)c1-c1nc(NC2CC2)c2ncn(-c3ccsc3)c2n1`, for which the inhibition is -7.13% (inactive).

Regarding `CC(C)(C)OC(=O)N1CCC(CC(=O)Nc2ccnn2-c2cccc(C(=O)Nc3ccc(N4CCOCC4)cc3)c2)CC1`, the inhibition was 7.81% (inactive).

For the molecule `c1ccc(-c2ncn[nH]2)c(Nc2ccnc(Nc3ccc(N4CCOCC4)cc3)c2)c1`, the inhibition is 37% (active).

Turning to `O=C(Nc1ccc(Oc2ccccc2)cc1)c1cncc(-c2ccc(C(=O)NC3CC3)cc2)c1`, the inhibition is 9.5% (inactive).
